Test results taken from the supplement of paper PMC7595190.

Tested on: MV4-11
Experiment: CellTox Green cytotoxicity fluorescence relative to DMSO vehicle (fold of vehicle RFU); higher = more cell death (loss of membrane integrity), active = 2 or more
Procedure: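 Paediatric AML cell lines (MV4-11, CMK, Kasumi-1; 4x10^4 cells/well, 96-well) treated with single compounds from the Selleckchem apoptosis library at 0.01, 0.1 and 1 µM. Cytotoxicity was read with CellTox Green (RFU, Ex 485/Em 520) at 24, 48 and 72 h and normalised to the 0.1% DMSO vehicle. Normalised RFU >= 2 was taken as a successful, cell-killing treatment.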

Measured: CellTox Green cytotoxicity fluorescence

COc1cc(C)[nH]c(=O)c1CNC(=O)c1c(C)n([C@H](C)C2CCOCC2)c2ccccc12
inactive: 0.01 µM, 24 h 0.942 | 0.01 µM, 48 h 0.94 | 0.01 µM, 72 h 0.941 | 0.1 µM, 24 h 0.942 | 0.1 µM, 48 h 0.951 | 0.1 µM, 72 h 0.957 | 1 µM, 24 h 0.942 | 1 µM, 48 h 0.936 | 1 µM, 72 h 0.948

Cc1cc2c(C(C)C)c(O)c(O)c(C=O)c2c(O)c1-c1c(C)cc2c(C(C)C)c(O)c(O)c(C=O)c2c1O
inactive: 0.01 µM, 24 h 0.979 | 0.01 µM, 48 h 1 | 0.01 µM, 72 h 1 | 0.1 µM, 24 h 1 | 0.1 µM, 48 h 1 | 0.1 µM, 72 h 0.993 | 1 µM, 24 h 0.973 | 1 µM, 48 h 0.959 | 1 µM, 72 h 1.02

O=C(O)C(=O)c1cn(Cc2ccccc2)c2ccc(-c3ccc(OC(F)(F)F)cc3)cc12 [Tiplaxtinin]
inactive: 0.01 µM, 24 h 1.02 | 0.01 µM, 48 h 1.02 | 0.01 µM, 72 h 1.04 | 0.1 µM, 24 h 1.01 | 0.1 µM, 48 h 1.02 | 0.1 µM, 72 h 1.03 | 1 µM, 24 h 0.997 | 1 µM, 48 h 1.01 | 1 µM, 72 h 1

COc1ccc2c(c1)/C(=C/c1cnc[nH]1)C(=O)N2
inactive: 0.01 µM, 24 h 0.929 | 0.01 µM, 48 h 0.92 | 0.01 µM, 72 h 0.921 | 0.1 µM, 24 h 0.92 | 0.1 µM, 48 h 0.94 | 0.1 µM, 72 h 0.941 | 1 µM, 24 h 0.987 | 1 µM, 48 h 1.03 | 1 µM, 72 h 1.05
